Assay results published in the supplement of paper PMC10338343.
± gives the standard deviation.

test system: MILI (PIWIL2) piRISC loaded with L1MC piRNA (26 nt); assay: pre-steady-state target cleavage rate (min^-1); guide: L1MC piRNA 5'p-UAACUAAAUACUAUGCAAGCUGUAGG; MIWI and MILI are mouse PIWI proteins and EfPiwi is from a freshwater sponge; tags in brackets are library labels; higher = faster piRNA-guided slicing of the target; details: auxiliary factor: 500 nM mouse GTSF1
Protocol: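 Cleave-'n-Seq: a library of target RNAs (target site embedded in constant flanks, ACAGCATTCCGCGTTAGTGATATCCG... 5' flank; DNA-blocked outside the site) at 0.1 nM was incubated with 1 nM active mouse MILI or MIWI piRISC (synthetic 5'-monophosphorylated piRNA guide) with or without 500 nM mouse GTSF1 at 33 °C for 1 min to 16 h. Uncleaved targets were sequenced and normalised to non-target controls, and the pooled three trials were fitted to a burst-and-steady-state model to give the pre-steady-state cleavage rate (min^-1; k3 is constrained to at most 1e-4). Sequence is the target site only; target names encode pairing extent (gX:gY) and contiguous / 1-mismatch / 2-mismatch / bulge geometry. Fits with R² ≤ 0 are excluded.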

Sequence	pre-steady-state target cleavage rate
UCCUGGUAUAGCUUGCAUAGUAUUUAGUUA	0.252 ± 0.022
UCCUCCUACAGCUUUCAUAGUAUUUAGUUA	0.213 ± 0.017
UCCUGCUACAGCUUGCAUAGUAUUUCAGUUA	0.335 ± 0.075
UCCUGGAUGAGUUGCAUAGUAUUUAGUUA	0.108 ± 0.013
UCCUGCUACAGCUUGCAUAGUAUUUAAGUUA	0.365 ± 0.043
UCCUGGAUGAGCUUGCAUAGUAUUUAGAAA	0.119 ± 0.03
UCCUGGAUGUCCAUGCUUAGUAUUUAGUUA	0.0223 ± 0.0087
UCCUCCUAGAGCUAGCAUAGUAUUUAGUUA	0.218 ± 0.015
UCCUCCUACACCUUGCAUAGUAUAUAGUUA	0.199 ± 0.028
UCCUGCUACAGCUUGCAUAGUAUUUAGUGA	0.193 ± 0.033
UCCUGGUACACCUUGCAUAGUUUUUAGUUA	0.0288 ± 0.011
UCCUGGAUGUGCUUGCAUAGUAUUUACAAA	0.00913 ± 0.0046
UCCUGGAACAGCUUGCAUUGUAUAUAGUUA	0.149 ± 0.017
UCCUGGAUGUGCUUGCAUAGUAAUUUGUUA	0.0141 ± 0.0071
UCCUGGAUCCGCUUGCAUAGUAUUUAGUUA	0.297 ± 0.019
UCCUGCUACAGACUUGCAUAGUAUUUAGUUA	0.169 ± 0.018
UCCUGGAACAGCUAGCUUAGUAUUUAGUUA	0.186 ± 0.015
UCCUGGAACACGUUGCAUAGUAUUUAGAAA	0.187 ± 0.034
UCCUGGAUGUGCUUGCAUAGUAUUUAGUCUA	0.0182 ± 0.006
UCCUGGAUGUCCUUGCAUAGUAUUUAGUUU [g2:g19:cont:t1U]	0.17 ± 0.022
UCCUGCUACAGCUUCGCAUAGUAUUUAGUUA	0.268 ± 0.019
UCCUGGAUGUGCUUGCAUAGUAUUUUCUUA	0.00861 ± 0.005
UCCUGGUACAGCUUGGAUAGUAAUUAGUUA	0.226 ± 0.057

same assay, conditions: auxiliary factor: none (no GTSF1)

Sequence	pre-steady-state target cleavage rate
UCCUGGUAUAGCUUGCAUAGUAUUUAGUUA	0.011 ± 0.0024
UCCUCCUACAGCUUUCAUAGUAUUUAGUUA	0.00664 ± 0.002
UCCUGCUACAGCUUGCAUAGUAUUUCAGUUA	0.00409 ± 0.0028
UCCUGGAUGAGUUGCAUAGUAUUUAGUUA	0.00501 ± 0.0019
UCCUGCUACAGCUUGCAUAGUAUUUAAGUUA	0.00882 ± 0.0027
UCCUCCUAGAGCUAGCAUAGUAUUUAGUUA	0.00391 ± 0.0022
UCCUCCUACACCUUGCAUAGUAUAUAGUUA	0.00295 ± 0.0027
UCCUGCUACAGCUUGCAUAGUAUUUAGUGA	0.00299 ± 0.0027
UCCUGGUACACCUUGCAUAGUUUUUAGUUA	0.00381 ± 0.0034
UCCUGGUACAGCUUGCAUACAAUUUAGUUA	0.00451 ± 0.0027
UCCUGGAACAGCUUGCAUUGUAUAUAGUUA	0.00496 ± 0.0025
UCCUGGAUCCGCUUGCAUAGUAUUUAGUUA	0.00868 ± 0.0026
UCCUGCUACAGACUUGCAUAGUAUUUAGUUA	0.00767 ± 0.0021
UCCUGGAACAGCUAGCUUAGUAUUUAGUUA	0.0065 ± 0.0023
UCCUGGAUGUCCUUGCAUAGUAUUUAGUUU [g2:g19:cont:t1U]	0.0113 ± 0.0024
UCCUGCUACAGCUUCGCAUAGUAUUUAGUUA	0.00637 ± 0.0021
UCCUGGUACAGCUUGGAUAGUAAUUAGUUA	0.00415 ± 0.0029
